Inconclusive results are not listed. Active and inactive are the calls of the source. Rule for the calls, unless noted: active = hit-call score of the fitted dose curve at least 0.9, where 1 is the maximum; inconclusive = response in the unintended direction; inactive = score below 0.9.
How the values were obtained:
[1] = tested on: Thyroperoxidase (TPO), gene 54314; experiment: CCTE_Simmons_AUR_rTPO: CCTE's Amplex UltraRed Assay for Thyroperoxidase (TPO) Inhibition, Simmons Lab (AID 2283662);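 note: potency for loss of signal meaning inhibition of peroxidase activity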
In short: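 Rat thyroid microsomes (5 ug protein) were incubated with test compound (8 concentrations, 5 nM–87.5 uM final, 0.5% DMSO), 25 uM Amplex UltraRed and 300 uM H2O2 in 200 mM phosphate buffer for 30 min at 37C in the dark; fluorescence read at 544/590 nm.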

[2] = CCTE_Simmons_CellTiterGLO_HEK293T: Viability Assessment in CCTE's Assays for Thyroperoxidase (TPO) Inhibition, Simmons Lab (AID 2283665);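 for AC50: cells exposed to compound for 24 h before readout; actives reduce ATP signal below DMSO vehicle meaning cytotoxicity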
In short: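 HEK293T cells in DMEM with 1% FBS were dosed with 8 concentrations (5 nM–87.5 uM final, 0.5% DMSO) for 24 hr at 37C; ATP content was read by CellTiter-Glo luminescence, loss-of-signal versus DMSO, three biological replicates.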

[3] = Tanguay_ZF_120hpf_TR_legacy: (Legacy) Oregon State University Tanguay Lab 120 Hour Post-fertilization zebrafish Assay for Touch Response (AID 2283667)
In short: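 Tropical 5D wild-type zebrafish embryos were exposed statically in sealed, foil-covered plates at 28C until 120 hpf, with 0.64% (vol/vol) final DMSO. Touch response was scored as present or absent; embryos that died were not scored.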

[4] = CCTE_Padilla_ZF_144hpf_TERATOSCORE: (Legacy) CCTE's 144 Hour Post-fertilization zebrafish Assay Teratoscore, Padilla Lab (AID 2283679; active = hit-call score of the fitted dose curve at least 0.9, where 1 is the maximum; inactive = score below 0.9;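 for AC50: zebrafish embryos with chorions exposed by immersion from 6-8 hpf to 5 dpf with daily renewal; teratogenicity score from eye scoring of death hatching and malformations at 144 hpf; higher score means more developmental defects relative to DMSO baseline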)
In short: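 Larvae scored by eye at 144 hpf for death, hatching and malformations after a day in clean Hanks'. Before that, daily-renewed exposure at 80 uM (0.4% DMSO, 26C) from roughly 6-8 hpf through 5 dpf, 4 embryos per chemical.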

[5] = Tanguay_ZF_120hpf_ActivityScore_legacy: (Legacy) Oregon State University Tanguay Lab 120 Hour Post-fertilization zebrafish Assay Score for Activity (AID 2283742);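 for AC50: static exposure from 6 hpf until 120 hpf at 28 °C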
In short: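 Tropical 5D wild-type zebrafish embryos, dechorionated with pronase at 4 hpf, were exposed singly from 6 hpf to 120 hpf statically at 28C in 0.64% DMSO. Malformations and mortality were scored as binary by brightfield, with the activity score combining 18 morphology components.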

[6] = biological target: Luciferin 4-monooxygenase (Photinus pyralis) (UniProt P08659); experiment: CCTE_Simmons_QuantiLum_inhib_2: CCTE's Firefly Luciferase Inhibition Assay, Simmons Lab (AID 2283767);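 for AC50: potency for inhibitors that lower luciferase luminescence relative to DMSO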
Sequence of Luciferin 4-monooxygenase (Photinus pyralis) (P08659 whole entry, looked up): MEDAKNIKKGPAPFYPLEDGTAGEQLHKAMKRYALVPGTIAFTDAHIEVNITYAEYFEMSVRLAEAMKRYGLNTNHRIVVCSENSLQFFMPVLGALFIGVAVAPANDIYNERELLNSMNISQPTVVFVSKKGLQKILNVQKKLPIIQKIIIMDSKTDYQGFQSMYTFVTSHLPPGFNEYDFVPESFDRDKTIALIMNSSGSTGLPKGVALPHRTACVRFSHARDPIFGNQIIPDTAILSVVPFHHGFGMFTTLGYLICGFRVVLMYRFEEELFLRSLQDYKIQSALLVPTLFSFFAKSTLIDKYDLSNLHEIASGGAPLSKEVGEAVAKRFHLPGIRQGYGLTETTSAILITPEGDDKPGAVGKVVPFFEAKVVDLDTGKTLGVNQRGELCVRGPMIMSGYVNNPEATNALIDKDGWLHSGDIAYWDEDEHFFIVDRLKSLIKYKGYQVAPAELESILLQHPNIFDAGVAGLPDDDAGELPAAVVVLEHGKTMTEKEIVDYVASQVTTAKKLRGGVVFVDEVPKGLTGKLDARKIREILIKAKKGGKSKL
In short: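 Recombinant firefly luciferase (5 ng/well, 200 mM potassium phosphate with 1 mg/ml BSA) was exposed to 8 concentrations from 5 nM to 87.5 uM (final, 0.5% DMSO) for 30 min at 37C in the dark. Loss of luminescence versus DMSO was read after injecting D-luciferin/ATP-analogue reagent.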

[7] = CEETOX_H295R_MTT_cell_viability: Viability Assessment in the CeeTox HT-H295R MTT Assay (AID 2283718; active = hit-call score of the fitted dose curve at least 0.9, where 1 is the maximum; inactive = score below 0.9)
In short: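 H295R cells prestimulated 48 h with 10 uM forskolin, then exposed 48 h to test chemical (0.1% DMSO final). Viability by MTT (0.5 mg/ml, 4 h, 37 C), absorbance 570/650 nm; percent change versus DMSO, bidirectional fit.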

[8] = STM_H9_OrnithineISnorm_perc: Stemina devTOX quickPredict H9 human embryonic stem cell (hESC)-based Assay for Ornithine (ORN) Metabolite Biomarker, Normalized (AID 2283712; active = hit-call score of the fitted dose curve at least 0.9, where 1 is the maximum; inactive = score below 0.9;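 note: ornithine released into spent medium during last day measured by mass spectrometry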)
In short: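 Undifferentiated pluripotent H9 hESCs were exposed to compound for 72h, with media and compound replaced every 24h. Ornithine in final 24-h conditioned media was measured by UPLC-HRMS, normalized to 13C-labeled spike-in standard and to median 0.1% DMSO control.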

[9] = STM_H9_CystineISnorm_perc: Stemina devTOX quickPredict H9 human embryonic stem cell (hESC)-based Assay for Cystine (CYSS) Metabolite Biomarker, Normalized (AID 2283713; active = hit-call score of the fitted dose curve at least 0.9, where 1 is the maximum; inactive = score below 0.9)
In short: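 Undifferentiated H9 hESCs were exposed to compound for 72h, with medium and compound replaced every 24h. Final-24h conditioned medium was deproteinized and analyzed by UPLC-HRMS. Cystine EIC area was normalized to spiked C13 standard and 0.1% DMSO median.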

[10] = tested on: Thyroperoxidase (TPO), gene 445522; experiment: CCTE_Simmons_GUA_TPO: CCTE's Guaiacol Assay for Thyroperoxidase (TPO) Inhibition, Simmons Lab (AID 2283750)
In short: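 Porcine thyroid microsomes (25 ug) in 200mM potassium phosphate, preincubated 30 s at 37C with compound (8 concentrations, 5 nM–87.5 uM) and 35mM guaiacol; 1mM H2O2 starts reaction. Absorbance change at 450nm over first 80 s; loss of signal versus DMSO, three replicates.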

[11] = STM_H9_OrnCyssISnorm_ratio: Stemina devTOX quickPredict H9 human embryonic stem cell (hESC)-based Assay for Ornithine (ORN):Cystine (CYSS) Ratio (AID 2283714)
In short: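 Undifferentiated H9 hESCs were exposed to compound for 72h with media and chemical replaced every 24h. Final 24-h conditioned media were deproteinized and analysed by UPLC-HRMS. ORN and CYSS peak areas were normalized to C13 internal standards and the ratio taken versus 0.1% DMSO.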

[12] = ArunA_CellTiter_hNC: Viability Assessment in the ArunA Biomedical's Oris Neural Crest (hNC) Cell Migration Assay (AID 2283752)
In short: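 Human H9-derived neural crest stem cells were plated at 60,000 per well on Matrigel in growth medium with LIF and bFGF, incubated 16 h at 37C, then exposed to chemical for 72 h. Viability was read with CellTiter Aqueous One as loss of signal versus DMSO.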

[13] = ArunA_Migration_hNP: ArunA Biomedical's Oris Neuroprogenitor (hNP) Cell Migration Assay (AID 2283754)
In short: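 Human H9-derived hNP1 neuroprogenitors on Matrigel with LIF/bFGF, plated around seeding stoppers for 16 h at 37C; stoppers removed at start of 72 h chemical exposure. Calcein-AM staining, fluorescence 494/517 nm in detection zone; loss-of-signal vs DMSO; cytochalasin D control.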

[14] = ArunA_Migration_hNC: ArunA Biomedical's Oris Neural Crest (hNC) Cell Migration Assay (AID 2283755)
In short: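 Human H9-derived neural crest stem cells, 60,000/well on Matrigel, 16 h at 37C, then 72 h chemical exposure after seeding-stopper removal. Migration into detection zone read as calcein-AM fluorescence (ex494/em517), relative to DMSO.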

[15] = ArunA_NOG_NeuriteLength: ArunA Biomedical's Neurite Outgrowth (NOG) Assay for Neurite Length (AID 2283757)
In short: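 Differentiated human H9-derived neurons were exposed for 48 h from seeding, then stained with Hoechst and βIII-tubulin. Automated high-content imaging gave total neurite length per valid neuron, counting processes >10 um. Loss of signal was scored versus DMSO.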

[16] = ArunA_NOG_NeuritesPerNeuron: ArunA Biomedical's Neurite Outgrowth (NOG) Assay for Neurites Per Neuron (AID 2283758)
In short: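 Differentiated human H9-derived neurons exposed to chemicals for 48 h from seeding, then stained with Hoechst and βIII-tubulin/DyLight 488. Automated imaging counted neurites (processes >10 um) per valid neuron; loss of signal versus DMSO scored.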

[17] = ArunA_NOG_BranchPointsPerNeurite: ArunA Biomedical's Neurite Outgrowth (NOG) Assay for Branch Points Per Neurite (AID 2283759)
In short: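 Automated image analysis traced neurites (processes >10 um) from valid cell bodies after Hoechst and βIII-tubulin staining. hNN cells from H9 embryonic stem cells, 48 h exposure. Fitted bidirectionally against DMSO.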

Measured: AC50

CCOP(=S)(OCC)SCSCC
active: [1] 20.5 µM | [2] 13.6 µM
inactive: [3] | [4] | [5] | [6]

CCOP(=S)(Oc1ccc([N+](=O)[O-])cc1)c1ccccc1 (stereo not given)
active: [1] 10.2 µM | [4] 1.19 µM
inactive: [2] | [3] | [7] | [5] | [6]

CCOC(=O)c1ccccc1C(=O)OCC
inactive: [3] | [8] | [9] | [7] | [5]

CCNc1nc(Cl)nc(NC(C)(C)C)n1
inactive: [3] | [4] | [7] | [5]

Cc1ccc(O)cc1C
inactive: [3] | [5]

CC(C)(C)c1ccc(O)cc1
active: [1] 2.73 µM | [2] 57.4 µM | [4] 57.8 µM | [5] 42.8 µM
inactive: [3] | [6]

Cc1cccc(N)c1
inactive: [2] | [4] | [7] | [5] | [6]
active: [1] 0.268 µM | [10] 8.25 µM

CCCCCCCc1ccc(O)cc1
active: [1] 10.2 µM | [2] 10.1 µM | [4] 6.11 µM | [6] 43.6 µM
inactive: [3] | [5]

CCC(C)(C)c1ccc(O)cc1
inactive: [9] | [7] | [6]
active: [1] 4.91 µM | [2] 28.1 µM | [3] 48.3 µM | [4] 14.2 µM | [8] 78.2 µM | [11] 40.1 µM | [5] 21.3 µM

O=C(O)C1C(C(=O)O)C2(Cl)C(Cl)=C(Cl)C1(Cl)C2(Cl)Cl (stereo not given)
not listed: [1] | [2] | [4] | [6] | [7] | [10] | [11]
inactive: all other assays above

CCCCN(CC)C(=O)SCCC
inactive: [6]
active: [1] 6.35 µM | [2] 73.1 µM

CCCCN(CCCC)SN(C)C(=O)Oc1cccc2c1OC(C)(C)C2
active: [4] 6.04 µM
inactive: [3] | [5]

c1ccc2c(c1)Nc1ccccc1S2
active: [1] 15 µM | [2] 9.57 µM | [4] 14.2 µM | [10] 100 µM
inactive: [3] | [8] | [9] | [11] | [7] | [5] | [6]

[N-]=[N+]=[N-]
active: [10] 26.5 µM
inactive: [2] | [3] | [4] | [5] | [6]

O=S1(=O)OCC2C(CO1)C1(Cl)C(Cl)=C(Cl)C2(Cl)C1(Cl)Cl (stereo not given)
inactive: [7]
active: [1] 2.41 µM | [2] 28.5 µM | [6] 31.9 µM
